Screens: PubChem BioAssay, National Center for Advancing Translational Sciences (NCATS)
Hits are enriched below; roughly 19% of the tested compounds scored in any of these assays.
HT1080-NT tox = kills 2HG-producing HT-1080-NT fibrosarcoma cells; HT-1080-NT fibrosarcoma viability, CellTiter-Glo ATP luminescence, 48 h; Potency, µM (top dose mostly 46.1 µM), hits mostly cytotoxic; 360,000 compounds, 1.6% hits; AID 686970;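 note: NT is the 2HG producing partner of a matched IDH1 knockdown line; nearly all actives have a fitted effect of over 55% in size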
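Luminescent CellTiter-Glo readout after 48 hours of compound exposure at 37 degrees C defined viability of HT-1080-NT cells. Activity was normalized to DMSO wells and cell-free media wells; concentration-response curves were fitted and assigned curve classes.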
HT1080 IDH1KD tx = kills HT-1080 cells with IDH1 knockdown; HT-1080 IDH1 knockdown viability, ATP luminescence, 48 h; Potency, µM (top dose mostly 46.1 µM), usual class: cytotoxic; 360,000 compounds, 2% hits
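IDH1KD HT-1080 cells, 750/well, RPMI + 5% FBS; compound pinned after 2 h settling; 48 h, 37 °C; CellTiter-Glo luminescence; % activity normalised to DMSO and no-cell wells; curves fitted, classed by r2 and efficacy.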
DT40 TDP1 no CPT = qHTS for Inhibitors of human tyrosyl-DNA phosphodiesterase 1 (TDP1): qHTS in cells in absence of CPT | DT40 Tdp1-/- hTDP1 cells, no CPT, ATP luminescence, 48 h | Potency, µM (doses to about 46.2 µM), hits mostly inhibitors | 420,000 compounds, 15% hits | AID 686978, 2013; note: nearly all actives have a fitted effect of over 55% in size
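Chicken DT40 Tdp1-/- cells complemented with human TDP1, screened without camptothecin (DMSO vehicle only), 400 cells/well. Compounds pin-transferred, cells incubated at 37 °C for at least 48 hr. Growth read as ATP-dependent luminescence (CellTiter-Glo, 30 min at RT).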
IL-1B inflam inh = blocks inflammasome-driven IL-1 beta release | AID 743279 | activity change, % at 57.5 µM | THP-1 LPS/ATP IL-1B secretion, AlphaLISA, 16 h; active compounds read low | 360,000 compounds, 4.7% hits; in the data active = activity change below about -50%; inconclusive = mostly about -30% to -49%
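THP-1 cells pretreated 1 hr with compounds (up to 57.5 uM final), then stimulated with LPS (250 ng/mL final) plus ATP (1.25 mM final); secreted IL-1B measured by AlphaLISA after 16 hr, decreased signal indicating inhibition.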
TDP1 cell CPT = growth inhibition of DT40 Tdp1-/-;hTDP1 cells with camptothecin (screen for TDP1 inhibitors); 420,000 compounds, 12% hits; chicken DT40 Tdp1-/-;hTDP1 cells + 20 nM CPT, ATP luminescence, 48 h; Potency, µM (series often up to 46.2 µM), usual class: inhibitors; note: nearly all actives have a fitted effect of over 55% in size
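Chicken DT40 Tdp1-/- cells stably complemented with human TDP1 were seeded at 400 cells/well in medium containing 20 nM camptothecin, exposed to pin-transferred compounds, and grown at 37 °C for at least 48 hr. Viability was read as ATP luminescence.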
Numbers stand for hits; . = inactive; ? = inconclusive; / = no result given; ! = a repeat was not active; [ ] = remark or other dose. Unless noted, calls come from the whole dose curve; as a rule, active = well fitted curve in the direction sought with a large enough effect; inconclusive = small, poorly fitted or top-dose-only effect, or another doubt; inactive = no such curve, though single readings can be large; an effect the other way counts as inactive or inconclusive.

SMILES | HT1080-NT tox | HT1080 IDH1KD tx | DT40 TDP1 no CPT | IL-1B inflam inh | TDP1 cell CPT
Cc1ccc(NC(=O)C(C)Oc2ccccc2)cc1S(=O)(=O)N1CCCCCC1 (stereo not drawn) | . | . | 23µM | . | ?
COCCNC(=O)/C(C#N)=C/c1ccc(N2CCOCC2)o1 | . | . | . | . | .
COc1ccc(-n2nc(C(=O)Nc3ccc(Cl)cn3)c3c4ccccc4n(C)c3c2=O)cc1 | / | / | . | / | .
O=C(C[C@H]1C/C=C\CC[C@@H](Cc2ccc(F)cc2)C(=O)OC[C@H]2CCCN2C1=O)N[C@@H](CO)Cc1ccccc1 | . | . | 15µM | . | ?
COc1ccc2oc(C(=O)Nc3nc4ccccc4[nH]3)c(C)c2c1 | . | . | 10µM | . | 21µM
Cc1ccc(COc2cccc3cc(-c4noc(-c5ccc(C)cc5)n4)c(=O)oc23)cc1 | / | / | ? | / | .
Cc1ccc(C)c(NC(=O)c2cc(=O)c3ccccc3o2)c1 | . | . | ? | . | .
Cc1cc(C)cc(-n2c(C)cc(/C=N/NC(=O)c3cccc([N+](=O)[O-])c3C)c2C)c1 | ? | ? | 26µM | . | ?
CCOC(=O)c1c(C)[nH]c(C)c1S(=O)(=O)N(C)CC(=O)NCc1ccc(C)cc1 | . | . | . | . | .
CCOc1ccc(-c2cc(C(=O)NCCCn3ccnc3)c3ccccc3n2)cc1 | . | . | ? | . | ?
O=C(NCC(c1cccnc1)N1CCc2ccccc2C1)C(=O)Nc1ccccc1 (stereo not drawn) | / | / | ? | / | 21µM
CCOc1ccc(N(CC(=O)Nc2ccc(F)c(F)c2)S(=O)(=O)c2c(C)noc2C)cc1 | . | . | ? | . | ?
Cc1oc(-c2ccc(Cl)cc2)nc1CN1CCC(C(=O)NCC2CCCO2)CC1 (stereo not drawn) | . | . | . | ? | .
COc1ccc(CN(C)C(=O)c2ccccc2Sc2ccccc2C#N)c(OC)c1 | . | . | 23µM | ? | 23µM
C=Cc1ccc(C(=O)N2CCc3c(cnc(C)c3CNC(=O)c3ccc4c(c3)OCO4)C2)cc1 | / | / | . | / | .[9.04 µM]
C/C(=N\NC(N)=S)c1ccc(Cl)s1 | . | . | 4.6µM | -79 | 5.2µM
Cc1cccc(C(=O)NNC(=O)c2ccccc2C)c1 | . | . | . | . | .
Cc1ccc2c(=O)c(C(=O)c3ccccc3)cn(CC(=O)Nc3ccccc3)c2n1 | / | / | . | / | .
O=C(/C=C/c1cccc([N+](=O)[O-])c1)c1ccco1 | . | . | 3.7µM | . | 4.6µM
COC(=O)c1cn(C(=O)c2ccc(OC)c(OC)c2)c2ccccc12 | . | . | ? | . | ?
CCc1cc2ccc(C)cc2nc1SCC(=O)c1ccc(NC(C)=O)cc1 | ? | . | . | -61 | .
COc1cc(C(O)c2nc(-c3ccc(N(C)C)cc3)cs2)ccc1F (stereo not drawn) | . | ? | 23.1µM | -61.6 | 16.4µM
CCOC(=O)C1CCCN(c2ncnc3c2cnn3-c2cccc(C)c2)C1 (stereo not drawn) | . | . | . | . | .
O=C(N/N=C\c1ccc(-c2cccc(Cl)c2)o1)C(=O)NC1CCCC1 | ? | . | ? | . | .
Cc1ccc(CNc2nc(C)nc3sc4c(c23)CCC4)cc1 | . | . | 18.4µM | . | 23.1µM
COc1ccc(OCCn2cc(C(=O)c3ccco3)c3ccccc32)cc1 | / | / | 25.9µM | / | 20.6µM
Cc1c(NC(=O)/C(C#N)=C/c2ccc(-c3ccc(Cl)c(Cl)c3)o2)c(=O)n(-c2ccccc2)n1C | . | . | 13µM | -52 | 18µM
CCOc1ccc(Br)cc1C1C(C(=O)Nc2ccccc2OC)=C(C)Nc2nnnn21 (stereo not drawn) | / | / | . | / | .
